This note sets out measurements from PubChem BioAssay.

Molecules are shown by their SMILES. The source made the active and inactive calls. Unless noted, how the calls were made is not given here.

Test [1] in a line: resazurin metabolic signal in HepG2 cells – cell-based, resazurin fluorescence, 24 h, PK04 Diversity Set, profiling panel (AID 1172). Further: test concentration not given here. The note with it: HepG2 viability, higher = more signal. Background: The colour change of resazurin is a common sign of viable cells or microbes.
A short description of test [2]: budding yeast growth changes without added modifier – OD600, strain BY4716, 24 h, basal condition, primary screen (AID 1173). The following applies: S. cerevisiae BY4716 growth, OD600, 24 h; higher = more signal, called active from +8 up or from −8 down.
Test [3] is described as follows: viability profiling in MM1S myeloma cells – cell-based, resazurin fluorescence, basal, 24 h, PK04 Diversity Set, profiling panel (AID 1174).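 Further: MM1S multiple myeloma cell line; test concentration not given here.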 The note with it: higher = more signal, called active from +8 up or from −8 down.
Test [4] addresses Dihydroorotate dehydrogenase (quinone), mitochondrial (Plasmodium falciparum (isolate 3D7)) (UniProt Q08210). Description: inhibition of P. falciparum DHODH – biochemical, C-terminal His tag, absorbance 600 nm, primary screen (AID 1175).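 Further: recombinant parasite enzyme with a five histidine tag at its C terminus; test concentration not given here.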 The note with it: PfDHODH enzyme, DCIP absorbance 600 nm; higher = more signal, called active from +8 up or from −8 down.
Test [5] is described as follows: inhibition of PAO1 biofilm formation – strain PAO1, LB-PBS medium, absorbance 600 nm, primary screen (AID 1176). Further: test concentration not given here. The note with it: P. aeruginosa PAO1 growth/biofilm, A600, 12 h; higher = more signal.
Test [6] is described as follows: growth modulation of vineyard yeast isolate – strain RM11-1a, OD600, basal, 24 h, primary screen (AID 1177).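 Further: cultures grown under basal conditions with no added stressor; test concentration not given here.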 The following applies: S. cerevisiae RM11-1a growth, OD600, 24 h; higher = more signal, called active from +8 up or from −8 down.
The nature of test [7]: growth of efflux-deficient E. coli DRC39 – strain DRC39, OD650, 24 h, E. coli filamentation inducers, primary screen (AID 1178).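 Further: growth measured as culture turbidity by optical density at 650 nm; test concentration not given here.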 The following applies: E. coli DRC39 acrAB, higher = more signal, called active from +8 up or from −8 down.
Test [8] is described as follows: growth of efflux-deficient E. coli DRC39 – strain DRC39, OD650, 48 h, E. coli filamentation inducers, primary screen (AID 1179).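 Further: screen aims at cell division blockers that make cells filament.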 The following applies: E. coli DRC39 delta-acrAB growth, higher = more signal, called active from +8 up or from −8 down.
Test [9] can be described thus: viability profiling in RPMI8226 myeloma cells – cell-based, resazurin fluorescence, basal, 24 h, PK04 Diversity Set, profiling panel (AID 1180).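 Further: RPMI8826 multiple myeloma cell line at 5000 cells per well; test concentration not given here.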 The note with it: higher = more signal.
Test [10] has as its target E3 ubiquitin-protein ligase XIAP (Homo sapiens) (UniProt P98170). Description: small molecules binding XIAP protein – biophysical, small-molecule microarray, fluorescence 635 nm, primary screen (AID 1181).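 Further: score merges 667 nm emission and signal to noise over triplicate slides.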 The note with it: higher = more signal.

E3 ubiquitin-protein ligase XIAP (Homo sapiens), sequence (P98170 whole entry, looked up): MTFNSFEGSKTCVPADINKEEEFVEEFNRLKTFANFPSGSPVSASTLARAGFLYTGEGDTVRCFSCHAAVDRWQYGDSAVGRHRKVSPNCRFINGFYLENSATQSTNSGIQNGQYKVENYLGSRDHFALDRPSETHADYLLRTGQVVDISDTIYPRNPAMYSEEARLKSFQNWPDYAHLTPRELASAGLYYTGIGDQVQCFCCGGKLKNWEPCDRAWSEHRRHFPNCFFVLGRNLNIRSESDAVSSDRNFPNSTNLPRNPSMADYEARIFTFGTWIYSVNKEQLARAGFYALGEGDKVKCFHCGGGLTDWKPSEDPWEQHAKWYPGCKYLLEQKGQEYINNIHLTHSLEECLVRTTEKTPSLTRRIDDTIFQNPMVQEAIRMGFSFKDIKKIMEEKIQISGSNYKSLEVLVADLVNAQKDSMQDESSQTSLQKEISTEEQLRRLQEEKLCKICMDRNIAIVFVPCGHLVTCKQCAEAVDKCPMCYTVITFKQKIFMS
Dihydroorotate dehydrogenase (quinone), mitochondrial (Plasmodium falciparum (isolate 3D7)), sequence (Q08210 whole entry, looked up): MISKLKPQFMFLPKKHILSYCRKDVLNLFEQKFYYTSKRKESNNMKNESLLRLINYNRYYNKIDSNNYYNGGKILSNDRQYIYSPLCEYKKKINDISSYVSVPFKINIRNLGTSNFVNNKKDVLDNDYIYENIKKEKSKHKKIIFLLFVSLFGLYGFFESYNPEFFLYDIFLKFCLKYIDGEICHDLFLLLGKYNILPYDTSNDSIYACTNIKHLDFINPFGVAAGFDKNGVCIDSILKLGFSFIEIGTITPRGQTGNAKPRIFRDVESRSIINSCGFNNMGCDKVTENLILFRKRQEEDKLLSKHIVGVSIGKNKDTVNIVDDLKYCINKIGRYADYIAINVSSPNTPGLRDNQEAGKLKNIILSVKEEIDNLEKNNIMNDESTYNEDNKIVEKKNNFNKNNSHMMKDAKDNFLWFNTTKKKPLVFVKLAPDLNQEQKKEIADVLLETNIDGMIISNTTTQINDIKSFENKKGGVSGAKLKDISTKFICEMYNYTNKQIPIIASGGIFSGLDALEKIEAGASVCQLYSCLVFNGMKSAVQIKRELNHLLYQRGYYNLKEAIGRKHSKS

For the compound `C=CC[C@@H]1C=C[C@H](ON=C[C@@H](NS(=O)(=O)c2ccc(C)cc2)[C@H](C)C=CCC(=O)OC)[C@@H](CO)O1`, the z-score in [1] was -0.71; in [2] it was 0.071 (inactive); in test [3], -0.681 (inactive); in [5] it was 0.0525 (inactive); in test [6] it was -0.0257 (inactive); in test [7] it was -0.251 (inactive). Besides, the z-score in test [8] was 0.119 (inactive); in test [9], -0.422. The composite z-score in test [4] was -0.383 (inactive); in [10], -0.231.
Regarding `CCOC(=O)[C@H](Cc1ccccc1)NC(=O)CCC1CC(OC(=O)NCc2ccc3c(c2)OCO3)CC2(CCCC(COC(=O)NCCc3ccc(Cl)cc3)O2)O1` (stereo not given in full), the z-score in test [1] is -0.202; in test [2], -0.65 (inactive); in [3] it was 0.366 (inactive); in [5], 0.769 (inactive); in test [6] it was -1.72 (inactive); in test [7], -0.226 (inactive). Further, the figures for the z-score in test [8] and in [9] were -0.756 (inactive) and -0.759, respectively. Besides, the figures for the composite z-score in [4] and in test [10] were -1.47 (inactive) and -0.133, respectively.
For `CC(CCN1CCCc2nc(C)c(C)cc21)=NO[C@H](C)c1cn([C@H](CO)Cc2ccccc2)nn1`, the z-score was -0.325 in test [1]; 0.454 (inactive) in test [2]; 0.307 (inactive) in [3]; -0.291 (inactive) in [5]; 0.512 (inactive) in [6]; -0.801 (inactive) in test [7]. Also, the z-score in test [8] is -0.922 (inactive); in test [9] it was 0.0883. Moreover, the composite z-score is 1.27 (inactive) in [4] and 0.0015 in test [10].
With `COC(=O)CC=C[C@@H](C)[C@@H](C=NOC[C@@H](O)COCc1ccco1)OC`, the z-score in test [1] is -0.195; in [2], -0.656 (inactive); in test [3] it was -0.45 (inactive); in test [5], -1.23 (inactive); in test [6] it was 0.12 (inactive); in test [7], 0.539 (inactive). For the same compound, the z-score was 0.803 (inactive) in test [8] and 0.11 in [9]. For the same compound, the composite z-score in [4] is -0.527 (inactive); in test [10], 0.0345.
In the case of `O=C1[C@H]2[C@H]3[C@H](O)[C@H](O)CC(=NO[C@@H]4O[C@H](CO)[C@@H](O)[C@H](O)[C@H]4O)[C@@H]3CC[C@H]2C(=O)N1c1cccc(Oc2ccccc2)c1`, the z-score in [1] is 0.647; in [2] it was 0.0857 (inactive); in test [3] it was -0.602 (inactive); in test [5], -0.343 (inactive); in [6], 0.0867 (inactive); in [7], -0.492 (inactive). The results for the z-score in test [8] and in test [9] were -0.961 (inactive) and 0.279, respectively. In addition, the results for the composite z-score in test [4] and in test [10] were -0.111 (inactive) and -0.124, respectively.
In the case of `CCOC(=O)[C@H](Cc1ccccc1)NC(=O)CCC1CC(OC(=O)NCCc2ccc(F)cc2)CC2(CCCC(COC(=O)NCCC(C)C)O2)O1` (stereo not given in full), the z-score in [1] is 0.456; in test [2], -0.0624 (inactive); in test [3] it was 0.129 (inactive); in test [5] it was 0.0737 (inactive); in test [6] it was 1.05 (inactive); in test [7], 0.953 (inactive). The figures for the z-score in test [8] and in test [9] were -0.203 (inactive) and 1.16, respectively. For the same compound, the composite z-score is 0.0106 (inactive) in [4] and -0.0543 in [10].
Take `CN1CCc2nc(-c3ccccc3)c(-c3ccccc3)cc2C1`: the z-score was 0.713 in test [1]; 0.0367 (inactive) in test [2]; 0.476 (inactive) in [3]; -0.364 (inactive) in [5]; 0.298 (inactive) in test [6]; 0.38 (inactive) in test [7]. Also, the z-score in test [8] is 0.105 (inactive); in test [9] it was 0.639. Also, the composite z-score in test [4] is -0.191 (inactive); in test [10], 0.0024.
Consider `CCOC(=O)CCN1C(=O)[C@H]2[C@H]3[C@H](O)[C@H](O)CC(=O)[C@@H]3CC[C@H]2C1=O`, for which the z-score in test [1] is 1.09; in test [2] it was -0.375 (inactive); in test [3], 0.344 (inactive); in test [5], -0.708 (inactive); in test [6], -0.405 (inactive); in [7], -0.512 (inactive). Also, the z-score in test [8] is -0.897 (inactive); in test [9], 0.651. For the same compound, the composite z-score in test [4] is 0.462 (inactive); in test [10], 0.0408.
For the compound `CC(=O)OC[C@H]1O[C@@H](ON=C2[C@H]3CCn4c(=O)n(-c5ccccc5)c(=O)n4[C@H]3[C@H](O)[C@@H]3O[C@H]23)[C@H](OC(C)=O)[C@@H](OC(C)=O)[C@@H]1OC(C)=O`, the z-score was -0.779 in [1]; -0.499 (inactive) in [2]; -0.718 (inactive) in [3]; -0.443 (inactive) in test [5]; -0.184 (inactive) in test [6]; 0.435 (inactive) in test [7]. Also, the z-score in test [8] was 0.381 (inactive); in [9], -1.1. The composite z-score in [4] was -1.44 (inactive); in [10] it was -0.174.
As for `CC(C)[C@@H](OCc1ccccc1)[C@H](C)C=NO[C@H](C)c1cn([C@@H]2COC[C@H]2O)nn1`, the z-score in test [1] is -0.507; in test [2] it was -1.28 (inactive); in test [3], -0.648 (inactive); in [5], -0.0296 (inactive); in [6] it was -0.0941 (inactive); in test [7] it was 0.462 (inactive). Moreover, the z-score in test [8] is 0.178 (inactive); in [9], -0.64. The composite z-score in [4] is -0.498 (inactive); in test [10], -0.173.
On to `CC[C@@H](c1ccccc1)n1c(=O)n2n(c1=O)[C@H]1[C@H](O)[C@@H]3O[C@@H]3C(=NOCc3ccccc3)[C@H]1CC2`, for which the z-score in test [1] was -1.67; in [2], -1.04 (inactive); in test [3] it was -2.51 (inactive); in test [5] it was -0.0819 (inactive); in test [6], -0.15 (inactive); in test [7] it was -0.527 (inactive). Moreover, the values for the z-score in test [8] and in test [9] were -0.95 (inactive) and -2.34, respectively. Also, the composite z-score was 0.149 (inactive) in [4] and -0.0062 in [10].
In the case of `COC(=O)CC=C[C@@H](C)[C@@H](C=NOC[C@@H](C)[C@H](OCc1ccccc1)C(C)C)OC`, the z-score in test [1] was -1.01; in test [2], 0.285 (inactive); in test [3], 0.405 (inactive); in test [5], -0.892 (inactive); in test [6] it was 0.169 (inactive); in [7], -0.213 (inactive). Further, the z-score was -0.442 (inactive) in [8] and -0.286 in [9]. Moreover, the composite z-score was 0.957 (inactive) in test [4] and -0.118 in test [10].
`CON=C[C@@H](OC)[C@H](C)C=CCC(=O)OC`: the z-score in test [1] was 0.0392; in test [2], -0.117 (inactive); in test [3] it was 0.293 (inactive); in test [5], 0.0738 (inactive); in test [6] it was -0.557 (inactive); in [7], -0.311 (inactive). For the same compound, the figures for the z-score in test [8] and in test [9] were -2.25 (inactive) and -0.274, respectively. In addition, the composite z-score in test [4] was -0.241 (inactive); in test [10] it was -0.162.
Turning to `CCN1C(=O)[C@H]2[C@H]3[C@H](O)[C@H](O)CC(=NO[C@@H]4O[C@H](COC(C)=O)[C@@H](OC(C)=O)[C@H](OC(C)=O)[C@H]4OC(C)=O)[C@@H]3CC[C@H]2C1=O`, the z-score in test [1] was -1.15; in test [2], 0.902 (inactive); in [3], -0.974 (inactive); in test [5], -0.136 (inactive); in test [6] it was 0.164 (inactive); in test [7], 1.22 (inactive). Further, the z-score was 1.44 (inactive) in test [8] and -1.03 in test [9]. For the same compound, the composite z-score in [4] is -0.0673 (inactive); in [10], 1.92.
Consider `COC(=O)CC=C[C@@H](C)[C@@H](C=NOC[C@@H](C)[C@H](OCc1ccccc1)C(C)C)NS(=O)(=O)c1ccc(C)cc1`, for which the z-score is -1 in test [1]; -0.0668 (inactive) in test [2]; -0.562 (inactive) in [3]; -0.291 (inactive) in test [5]; 0.391 (inactive) in [6]; -0.247 (inactive) in [7]. Further, the z-score in [8] was -1.18 (inactive); in [9], 0.0833. In addition, the figures for the composite z-score in test [4] and in [10] were 1.07 (inactive) and -0.0844, respectively.
Turning to `CCOC(=O)[C@H](Cc1ccccc1)NC(=O)CCC1CC(OC(=O)NCc2ccc3c(c2)OCO3)CC2(CCCC(COC(=O)NCCOc3ccccc3)O2)O1` (stereo not given in full), the z-score is 0.425 in test [1]; -1.24 (inactive) in test [2]; 0.975 (inactive) in [3]; -0.102 (inactive) in test [5]; 0.0995 (inactive) in [6]; 0.662 (inactive) in test [7]. Besides, the z-score in test [8] is 0.181 (inactive); in test [9], 0.579. Further, the composite z-score in test [4] is -1.76 (inactive); in test [10] it was -0.0832.
